Source: PubChem BioAssay (NCI)
About 79,000 compounds went through this panel and 15% of them were active in at least one assay; those are over-represented in the sample as a whole. No stated cut-off is given here; in the data, active means growth inhibition above about 70%; inactive means the rest.

Key:
[1] = NCI Yeast Anticancer Drug Screen. Data for the rad50 strain (AID 155);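 further: 0% = growth of vehicle-only cultures of the same strain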; details: S. cerevisiae rad50 strain growth inhibition; at 50.0 µM; active compounds read high
Summary of the method: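 A DNA repair-deficient yeast mutant serves as the test organism; compound-induced growth inhibition is calculated against vehicle-treated cells.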

[2] = NCI Yeast Anticancer Drug Screen. Data for the mec2-1 strain (AID 157); details: S. cerevisiae mec2-1 strain, at 50.0 µM, active compounds read high
Summary of the method: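 mec2-1 yeast strain, carrying an alteration in DNA damage repair or cell cycle control, was exposed to compounds; growth inhibition was measured relative to vehicle-treated controls.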

[3] = NCI Yeast Anticancer Drug Screen. Data for the sgs1 mgt1 strain (AID 161);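 further: 0% = growth of cultures given vehicle only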; details: S. cerevisiae sgs1 mgt1 strain, at 50.0 µM, active compounds read high
Summary of the method: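 Growth of a repair-deficient yeast mutant was monitored after compound treatment and expressed as inhibition relative to vehicle-treated cultures.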

[4] = NCI Yeast Anticancer Drug Screen. Data for the cln2 rad14 strain (AID 165);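 further: 0% = growth equal to vehicle treated cultures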; details: S. cerevisiae cln2 rad14 strain, at 50.0 µM, active compounds read high
Summary of the method: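 Yeast carrying cln2 and rad14 alterations (cell cycle control and DNA damage repair) were exposed to compounds. Growth inhibition was measured against vehicle-treated controls.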

[5] = NCI Yeast Anticancer Drug Screen. Data for the bub3 strain (AID 167); details: S. cerevisiae bub3 mutant strain, at 50.0 µM, active compounds read high
Summary of the method: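 Inhibition values come from growth of compound-treated mutant yeast normalised to vehicle-treated controls.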

[6] = NCI Yeast Anticancer Drug Screen. Data for the mlh1 rad18 strain (AID 175); details: S. cerevisiae mlh1 rad18 strain growth inhibition; at 50.0 µM; active compounds read high
Summary of the method: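 Growth inhibition of the yeast strain was measured after compound exposure and expressed relative to vehicle-treated controls. The strain carries defined defects in DNA damage repair.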

Measured: growth inhibition

COc1ccc(C(C#N)CC(=O)c2ccccc2)cc1 (configuration not stated)
inactive: [1] 6.4% | [2] 10.9% | [3] 0.95% | [4] 4.45% | [5] -2.6% | [6] -8.35%

CN(C)Cc1cc(C(C)(C)C)cc(CN(C)C)c1O
inactive: [1] -4% | [2] -6.2% | [3] -13% | [4] -20.1% | [5] -36.4% | [6] -0.05%

CN1CCN(C(=S)N(C(=O)c2ccco2)c2ccccc2)CC1
inactive: [1] -57.8% | [2] -44.3% | [3] -22.6% | [4] -2.4% | [5] -0.1% | [6] -37.9%

CC1OC(n2ccc(NC(=O)c3ccc(NC(=O)C(C)(N)CO)cc3)nc2=O)CCC1OC1OC(C)C(N(C)C)C(O)C1O (configuration not stated)
inactive: [1] 30.4% | [2] -0.8% | [3] 6.05% | [4] 6% | [5] 1.75% | [6] 28.8%

COC1=CC(=O)C(=O)C=C1C(C)(C)C
inactive: [1] 49.2% | [2] 40.3% | [3] 48.8% | [4] 2.45% | [5] 49.4% | [6] 9.55%

CCCCS(=O)(=O)CCC(N)C(=O)O (configuration not stated)
inactive: [1] -3.45% | [2] -9.45% | [3] 2.6% | [4] -36.2% | [5] -4.75% | [6] -11.5%

CCCCCCC(C)C(=O)Nc1ccccc1 (configuration not stated)
inactive: [1] 16.7% | [2] -11.8% | [3] 10.7% | [4] 2.75% | [5] -2.95% | [6] -17.1%

[N-]=[N+]=Nc1nn2cnnc2c2[nH]c3ccccc3c12
inactive: [1] 46% | [2] 0.65% | [3] 4.25% | [4] -1.4% | [5] -14.9% | [6] 16.1%

CC12CCC(=O)C=C1CCC1C2CCC2(C)C(C(=O)Cn3c(=O)cc[nH]c3=O)CCC12 (configuration not stated)
inactive: [1] 1.2% | [2] -3.7% | [3] -0.5% | [4] 15.8% | [5] -1.35% | [6] 1.85%

Cc1ccc(C2(O)CCCCC2)cc1
inactive: [1] -9.8% | [2] -8.45% | [3] -32% | [4] 26.2% | [5] -8.95% | [6] 7.1%

O=C(OCc1ccc(Cl)cc1Cl)OCc1ccc(Cl)cc1Cl
inactive: [1] 7.55% | [2] -0.9% | [3] -3.7% | [4] -31.7% | [5] 19.2% | [6] 37.4%

Cn1nc2ccc([N+](=O)[O-])cc2[n+]1[O-]
inactive: [1] 28.4% | [2] -2.45% | [3] -2.8% | [4] -19.4% | [5] 0.05% | [6] -17.2%

CC1C=CCC2C(=O)OC(=O)C12 (configuration not stated)
inactive: [1] 10.3% | [2] -1.65% | [3] -4.65% | [4] -3.8% | [5] -0.75% | [6] 15.6%

Cn1nc(-c2ccccc2)c(C(=O)/C=C/c2ccc(Cl)cc2)c(N2CCCC2)c1=O
inactive: [1] -5.1% | [2] -1.5% | [3] -4.9% | [4] -5.95% | [5] 14.8% | [6] -10.1%

C/C=C(/c1ccccc1)c1ccc(N(C)C)cc1
inactive: [1] 2.25% | [2] 0.85% | [3] -10.1% | [4] -4.7% | [5] 9.2% | [6] 4.35%

N#CCCN(CCC#N)C(Cc1cn(CCC#N)cn1)C(=O)O (configuration not stated)
inactive: [1] -8.5% | [2] 6.35% | [3] 4.95% | [4] -13.2% | [5] 5.35% | [6] 10.8%

CCOC(=O)c1cnc(SC)nc1N
inactive: [1] 9.25% | [2] -8.1% | [3] -7.9% | [4] -2.1% | [5] 8.95% | [6] -3.5%

CCCOC(=O)CCBr
inactive: [1] -2.55% | [2] 10.1% | [3] -13.9% | [4] -57% | [5] -22.9% | [6] -8.1%

CN1CCS(=O)(=O)NC(Cc2ccccc2)C(=O)N2CCCC2C1=O (configuration not stated)
inactive: [1] -6.5% | [2] -13.2% | [3] -4.5% | [4] 29.6% | [5] -11.7% | [6] -8.5%

O=C(O)c1cc(Cl)c(Cl)s1
inactive: [1] 13.2% | [2] -20.1% | [3] 16.7% | [4] -68.9% | [5] -18.3% | [6] -1.9%

Nc1ccc(P(=O)(O)c2ccc(N)cc2Br)c(Br)c1
inactive: [1] 35.1% | [2] -6.1% | [3] 18.4% | [4] 1.55% | [5] -4% | [6] -6.8%

CCCCCCCC[N+](C)(C)C
inactive: [1] -48.8% | [2] -44.5% | [3] -26.6% | [4] 11.5% | [5] -28.7% | [6] -39.8%

CCCCC(CC)CSC[N+](C)(CC)CC (configuration not stated)
inactive: [1] 45% | [2] 24.8% | [3] 22.4% | [4] 1.5% | [5] 15.9% | [6] 20.6%

CC(=O)N(C(C)=O)c1ccc2c3c(cccc13)CC2
inactive: [1] 0% | [2] -3.9% | [3] 2.6% | [4] -19.1% | [5] 8.1% | [6] -1.2%

CCO/C(O)=c1/s/c(=C(\C#N)c2nc3ccccc3[nH]2)n(-c2ccccc2)c1=N
inactive: [1] 11.6% | [2] 3.4% | [3] 2.3% | [4] -37.9% | [5] -20.4% | [6] -26.8%

O=c1cc(-c2cccnc2)oc2ccc(Cl)cc12
inactive: [1] 59.8% | [2] -2.8% | [3] 7.7% | [4] -33.9% | [5] 11.2% | [6] 5.85%

CCC1(CC)C(=O)N(C(=O)c2ccc(Cl)cc2)N(C(=O)c2ccccc2Cl)C1=O
inactive: [1] 22.3% | [2] 23.8% | [3] 5.8% | [4] 41.8% | [5] 49.2% | [6] -53.5%

Cn1c(CC(O)(C(F)(F)Cl)C(F)(F)Cl)cc(=O)n1-c1ccccc1
inactive: [1] 41.6% | [2] 1.3% | [3] 8.7% | [4] 6.25% | [5] 7% | [6] 7.2%

O=C(O)c1cscc1Cc1ccccc1
inactive: [1] 0.9% | [2] -2.25% | [3] -1.7% | [4] -21.1% | [5] -20.8% | [6] 5.45%

O=C1OC[C@H]2[C@@H]1[C@H]1O[C@@H]2C2=C(CCC2)C1=O
inactive: [1] -27.4% | [2] -38.8% | [3] -43.5% | [4] -19.7% | [5] -30.9% | [6] -51.3%

CCC1CCC(Cc2ccncc2)CC1 (configuration not stated)
inactive: [1] 3.65% | [2] -7.4% | [3] -11.9% | [4] -78.9% | [5] 13.4% | [6] -0.9%

CCOC(=O)C(Cc1cc(N)c(O)c(N)c1)NC(C)=O (configuration not stated)
inactive: [1] 1.95% | [2] -4.95% | [3] -1.5% | [4] 6.8% | [5] -1.45% | [6] -0.85%

CCCc1nc(N)[nH]c(=O)c1I
inactive: [1] -26% | [2] -9.1% | [3] -15.1% | [4] 5.3% | [5] 7.8% | [6] 0.45%

Oc1[nH]c2ccccc2c1N=Nc1nc(-c2ccc(Br)cc2)cs1
inactive: [1] -24.9% | [2] -24.8% | [3] -17.4% | [4] -10.2% | [5] 12% | [6] 5.5%

C/C=C/C(O)CCCC (configuration not stated)
inactive: [1] -13.2% | [2] -7.15% | [3] 4.15% | [4] 2.75% | [5] -28.2% | [6] -7.2%

Cc1ccc2nc(-c3ccc(CSC(=N)N)cc3)oc(=O)c2c1
inactive: [1] 40.2% | [2] 43.5% | [3] 45.6% | [4] 20.9% | [5] 19.1% | [6] 42%

CCOC(=O)CC[C@H](NC(=O)c1[nH]cnc1/N=N/N(C)C)C(=O)OCC
inactive: [1] -24.5% | [2] -41.5% | [3] -56% | [4] 3.7% | [5] -12.1% | [6] -36.9%

Cc1ccsc1/C=N/Nc1nc2ccccc2s1
inactive: [1] 1.7% | [2] -1.5% | [3] 13.7% | [4] 9.2% | [5] -2.15% | [6] 11.3%

CCOC(=O)NC(Nc1ccc(C(=O)O)cc1)(C(F)(F)F)C(F)(F)F
inactive: [1] -5.75% | [2] -10.8% | [3] -38.5% | [4] 18.6% | [5] 4.65% | [6] 11.4%

CCOC(=O)/C(=C\c1cc(C)c(OC(C)=O)c(OC)c1)NC(=O)c1ccccc1
inactive: [1] -17.1% | [2] -15.2% | [3] -11.1% | [4] 0.1% | [5] -3.45% | [6] -4.25%

CC1CCC(=O)NCCCCC(=O)N1 (configuration not stated)
inactive: [1] 22.9% | [2] 1.85% | [3] 25.3% | [4] 15.6% | [5] 3.45% | [6] 26.6%

CC(C)(C)c1nc2c(o1)C(=Nc1ccc(F)cc1)c1ccccc1C2=O
inactive: [1] 8.6% | [2] 3.15% | [3] 14.7% | [4] 38.1% | [5] 0.65% | [6] -2.5%
